{"source": "PubChem BioAssay (NCI)", "note": "The panel holds about 83,000 compounds, 20% with a hit somewhere; the sample as a whole holds those more often.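 A percent growth of 40 corresponds to 60% growth inhibition; 0 means no net growth; -100 means all cells died. Active threshold: below 10.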 Active and inactive are the calls of the source.", "data": [{"test_system": "NCI-H23 lung", "assay": "NCI-60 one-dose screen, 48 h (100 = growth as untreated, 0 = no growth, -100 = all killed)", "settings": "10 µM unless noted", "values": [{"smiles": "Cc1ccc2c(n1)C(=O)C(Cl)=C(Nc1ccc(C#N)cc1)C2=O", "growth": "92.3% (inactive)"}, {"smiles": "CC(C)(O)c1cncc(-c2ccc3ncc(C#N)c(N4CCc5cc(F)c(Cl)cc54)c3c2)c1", "growth": "26.8% (inactive)"}, {"smiles": "O=c1c2ccccc2cc2n1CCN=C2c1ccccc1", "growth": "93.8% (inactive)"}, {"smiles": "O=C(CN1CCN(c2cc(=O)[nH]c3ccc(F)cc23)CC1)N(c1ccccc1)c1ccccc1", "growth": "99.1% (inactive)"}, {"smiles": "CCc1cc(OC(=O)N2CCC(N3CCCCC3)CC2)ccc1Nc1cc(-c2ccc(-n3cccn3)cc2)[nH]n1", "growth": "80.3% (inactive)"}, {"smiles": "CCCC/C(=C\\c1ccc(O)c(O)c1)C(=O)NC(Cc1ccccc1)C(=O)C(=O)NCCc1ccc(OC)cc1", "note": "(stereo not drawn)", "growth": "92.2% (inactive)"}, {"smiles": "CN(C)c1ccc(-c2cc(-c3c[nH]c4ccccc34)nc(N)c2C#N)cc1", "growth": "54.8% (inactive)"}, {"smiles": "COc1cc(C(=O)c2cc(C(C)=O)c3ccc(C)cn23)cc(OC)c1OC", "growth": "48.9% (inactive)"}, {"smiles": "CCOC(=O)c1ccccc1NC1=C(Cl)C(=O)c2nc(C)ccc2C1=O", "growth": "81.5% (inactive)"}, {"smiles": "CN(C)S(=O)(=O)c1ccc(-c2nc(C(Cl)Cl)nc3cc(-c4ccccc4)nn23)cc1", "growth": "85% (inactive)"}, {"smiles": "CN1CCN(c2ccc(Nc3nc(NCCCNS(=O)(=O)c4ccc(Cl)cc4)c4sccc4n3)cc2)CC1", "growth": "65% (inactive)"}, {"smiles": "O=C1[C@@H]2Cc3c([nH]c4ccccc34)[C@H](c3ccc(Cl)cc3)N2C(=O)CN1C1CCN(Cc2ccccc2)CC1", "growth": "74.1% (inactive)"}, {"smiles": "CN1CCN(CCNc2nc(-c3cccc(NS(=O)(=O)c4cccc5c(N(C)C)cccc45)c3)cs2)CC1", "growth": "51.9% (inactive)"}]}]}
